# Assay outcomes deposited in PubChem by several laboratories.
# HSF1 activator – increases HSF-1 driven luciferase reporter signal. NIH3T3-HGL HSF-1 luciferase reporter, MG132, 8 h; 100% = twice DMSO control signal. activation, % at 9 µM. actives 1.7% (n = 300,000). AID 504408;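 active means mean replicate activation of at least 50% with a set share of replicates each reaching 50%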;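 further: 0% = median of the neutral control wells and 100% = twice that signal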
# HSF1 inhib – HSF1 inhibition. NIH3T3-HGL HSE-luciferase, MG132-induced, luminescence 8 h; stronger effect = lower value. activity change, negative = inhibition, % at 7.5 µM (by protocol). actives 0.77% (n = 300,000);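 active means more than half of replicate wells show activity change below -50%, luminescence cut by over half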;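 further: luciferase reports HSF-1 transcriptional activity via heat shock element; 0% = median of DMSO wells and -100% = zero luminescence signal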
# HSP90 refold inh – inhibitors of HSP90 luciferase refolding in rabbit reticulocyte lysate. luciferase refolding luminescence, 3 h. inhibition, % at 5.6 µM. actives 0.91% (n = 290,000). AID 1789;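 active means inhibition above the screen-wide mean plus 3 SD, computed separately per campaign, cut at about 16% in these data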;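 further: 0% = DMSO wells and 100% = 60 µM geldanamycin wells; inhibitors lower the luminescence because luciferase stays unfolded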
# HIF act – HIF pathway transcriptional activation | actives 0.32% (n = 300,000) | activation, % at 7.5 µM (by protocol) | U2OS HRE-luciferase reporter, luminescence; normalized: DMSO 0%, desferrioxamine 100% | AID 1910;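 active means mean activation of at least 10% of the iron chelator positive control signal, with at least half of replicates also reaching 10%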
# ARNT TACC3 PPI – disrupts binding between human ARNT and TACC3. Q9Y6A5. AlphaScreen His-ARNT PAS-B/GST-TACC3 binding, luminescence; TACC3 fragment carries E629A point mutation. inhibition, % at 9.99 µM. actives 0.66% (n = 390,000). AID 623870;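 active means mean inhibition of replicates at least 50% and at least half of replicates each reaching 50%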;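 further: 0% = complete ARNT plus TACC3 wells and 100% = ARNT alone without TACC3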
# Active calls of the source: *; . = not tested or not shown; + = active, no number. Only some compounds are listed: those with a hit (about 3.1% of all), similar ones and a draw of the others.
SMILES,HSF1 activator,HSF1 inhib,HSP90 refold inh,HIF act,ARNT TACC3 PPI
COc1cccc(-c2coc3c(C)c4oc(=O)c(CCC(=O)O)c(C)c4cc23)c1,4,-12,10,1,62*
COc1cc(OC)cc(C(=O)NC(=S)Nc2nc(-c3cc4ccccc4o3)cs2)c1,-2,-3,0,0,-6
O=C(O)CSc1nc(-c2ccccc2)nc2c1oc1ccccc12,-74,-68*,1,0,4
CCOc1ccc(NC(=O)CSc2nnc(Cn3cnc4ccccc43)n2C)cc1,11,3,-6,20*,-4
O=C(Cc1ccncc1)N[C@H]1CC[C@@H](CCn2cc(-c3ccccc3F)nn2)O[C@H]1CO,.,.,.,.,11
CCOC(=O)CSc1nc2c(sc(=S)n2-c2ccccc2OC)c(=O)n1-c1ccccc1OC,46,30,0,0,1
CCCNC(=O)C[C@@H]1C[C@@H]2c3cc(NC(=O)Cc4ccncc4)ccc3O[C@@H]2[C@H](CO)O1,.,.,.,.,0
COc1cccc(CNC(=O)C[C@@H]2C=C[C@H](NC(=O)C3CCOCC3)[C@@H](CO)O2)c1,.,.,.,.,6
COCCCNC(=S)NNC(=O)c1ccccc1Br,-22,-7,3,0,1
Cc1noc(C)c1NC(=O)Nc1ccc2c(c1)C(=O)N([C@H](C)CO)C[C@H](C)[C@H](CN(C)S(=O)(=O)c1ccc(Cl)cc1)O2,.,.,.,.,-1
COc1cccc2sc3cc(C#CC4(O)CCCCC4)ccc3c(=O)c12,.,.,.,.,18
COc1ccc2nc(N=Nc3ccc(N(C)C)cc3)sc2c1,.,.,26*,.,0
CC(C)NC(=O)NCC[C@@H]1CC[C@@H](NC(=O)CCN2CCCCC2)[C@H](CO)O1,.,.,.,.,-4
COc1ccccc1N1CCN(/N=C/C(Cl)=C/c2ccccc2)CC1,55*,19,3,5,7
COc1ccc(NC(=O)c2nc(S(=O)(=O)Cc3cccc(C)c3)ncc2Cl)c(OC)c1,204*,171,1,-2,-3
CCN(/C=N/c1sc2c(c1C#N)CCCCC2)CC,60*,29,0,2,17
COc1ccccc1C(=O)Nc1ccc2c(c1)C(=O)N(C)C[C@H](OC)[C@@H](C)CN(C)[C@@H](C)CO2,.,.,.,.,30
CCCN1C(=O)SC(CC(=O)Nc2ccccc2)C1=O (configuration not stated),-2,-11,1,0,-10
O=C(Nc1ccc2c(c1)OCCO2)C1CCN(S(=O)(=O)Cc2ccccc2)CC1,-15,2,-4,0,-34
O=C(NCC1CCCCC1)[C@H]1[C@H](CO)[C@H]2Cn3c(cccc3=O)[C@@H]1N2CCc1ccccc1,.,.,.,.,2
O=C(N/N=C/c1cc([N+](=O)[O-])ccc1O)NC12CC3CC(CC(C3)C1)C2,-56,-50*,14,0,-5
COc1ccc2c(c1)oc(=O)c1c3ccccc3[nH]c21,71*,21,2,3,3
CC1OC(Nc2cccc3ccccc23)C(O)C(O)C1O (configuration not stated),-96,-96*,1,1,30
O=C(O)COc1ccc(/C=N/NC(=O)c2ccccc2Br)cc1,-74,-67*,1,1,-10
COc1cccc(Nc2nc(NCCO)nc(N3CCCC3)n2)c1,7,-3,.,0,+
SMILES,HSF1 activator,HSF1 inhib,HSP90 refold inh,HIF act,ARNT TACC3 PPI
CCOc1ccc(S(=O)(=O)NNC(=S)Nc2ccc(Br)cc2)cc1,113*,87,2,0,-2
CCN(CC)CCn1c(NC(=O)c2ccc(C)cc2)nc2ccccc21,57*,14,-3,4,29
CCN1C(=O)CSC1=Nc1ccc(Cl)c(Cl)c1,-7,-6,7,0,+
O=C(NCc1ccco1)c1ccccc1-c1ccccc1,0,-1,2,0,1
N#CC(=C1C=CC(=NO)C(Cl)=C1)c1ccc(Cl)cc1,.,.,.,.,-2
Cc1ccc(/C=C2\SC(=S)N(CCCC(=O)NNC(=O)c3ccccc3O)C2=O)cc1,-56,-52*,6,-3,8
Cc1cc(C)c2sc(N(CCCN(C)C)C(=O)c3ccc(S(=O)(=O)N4CCc5ccccc5C4)cc3)nc2c1,-13,-5,.,-3,4
COc1cc(C(=O)N2CCN(C(=O)Cc3ccccc3)CC2)cc(OC)c1OC,11,0,1,13*,-11
CCCC(=O)Nc1ccc(Cl)c(NC(=O)c2ccc([N+](=O)[O-])cc2Cl)c1,-73,-64*,0,-1,-4
COCCNC(=O)C[C@H]1C=C[C@H](NC(=O)NC2CCCC2)[C@H](CO)O1,.,.,.,.,-22
COc1ccc(CN2C[C@H](O)COC[C@H]3O[C@@H](CC(=O)N4CCc5ccccc5C4)CC[C@@H]32)cc1,.,.,.,.,12
Cn1nc(C(=O)NCCCN2CCCCC2)c2c1-c1ccccc1S(=O)(=O)C2,4,1,-6,19*,-5
CCn1c(CC(C)C)n[nH]c1=S,59*,25,4,-1,-3
COC(=O)C[C@@H]1C[C@H]2c3cc(NC(=O)Nc4ccc(C(F)(F)F)cc4)ccc3O[C@H]2[C@@H](CO)O1,.,.,.,.,-1
COc1ccc(NC(=O)N2C[C@@H](O)COC[C@@H]3O[C@H](CC(=O)NC4Cc5ccccc5C4)CC[C@H]32)cc1,.,.,.,.,3
CCOC(=O)c1c(NC(=O)c2ccccc2)sc2c(O)c(CN(CC)CC)ccc12,-75,-73*,-1,-1,1
Cc1ccc(Nc2nnc(SCC(=O)Nc3cccc(S(=O)(=O)NC4=NCCCCC4)c3)s2)cc1,86*,31,-1,0,-7
CCN(CC(=O)Nc1c(F)cccc1F)C(=O)CCc1nc2ccccc2c(=O)[nH]1,24,2,.,0,-4
CCCC(=O)NC(c1ccc(C)cc1)c1ccc2cccnc2c1O (configuration not stated),-4,-2,9,125*,-24
Cc1c(C(=O)N(Cc2ccncc2)CC2CCCO2)oc2c(F)cccc12 (configuration not stated),53*,10,-1,0,-1
CN(C)c1ccc2c(c1)[C@@H]1C[C@@H](CC(=O)NCc3cc(F)ccc3F)O[C@H](CO)[C@@H]1O2,.,.,.,.,+
O=C(Nc1ccccc1)N[C@@H]1CC[C@@H](CCNC(=O)c2ccccc2F)O[C@@H]1CO,.,.,.,.,-3
O=C(NCC[C@H]1CC[C@H](NS(=O)(=O)c2cccc(F)c2)[C@@H](CO)O1)C1CCOCC1,.,.,.,.,6
